# Measured values from PubChem BioAssay.
# Values without a mark were called inactive. For some assays here: Measured potencies and affinities stand elsewhere. The source made the active and inactive calls. Unless noted, the rule behind the calls is not given here.
# Experiments:
# [1] = antimalarial activity against Dd2 strain (AID 2302;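 active = growth inhibition above 50% at the single 2 µM test dose, taken to imply half-maximal potency below 2 µM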;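 note: 0% = DMSO untreated growth and 100% = chloroquine plus artemisinin killed control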); details: P. falciparum Dd2 in RBCs, LDH growth readout, 72 h; at 2 µM; stronger effect = higher value
# [2] = HepG2 cytotoxicity, primary screen, cytotoxicity control for P. falciparum antimalarial project, cell-based, ATP luminescence (AID 2303;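 active = inhibition above 50%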;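 note: 0% = DMSO wells and 100% = digitonin-killed cells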); details: HepG2 viability, 24-48 h, at 10 µM, stronger effect = higher value
# [3] = biological target: L-lactate dehydrogenase (Plasmodium falciparum (isolate CDC / Honduras)) (UniProt Q27743); test: PfLDH activity inhibition – cell lysate, 3D7 strain, counter-screen for P. falciparum growth inhibition project (AID 2304);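 note: 0% = vehicle and 100% = reference inhibitor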; details: P. falciparum 3D7 crude extract, LDH APAD/NBT absorbance; at 2 µM; stronger effect = higher value
# Sequence of L-lactate dehydrogenase (Plasmodium falciparum (isolate CDC / Honduras)) (Q27743 whole entry, looked up): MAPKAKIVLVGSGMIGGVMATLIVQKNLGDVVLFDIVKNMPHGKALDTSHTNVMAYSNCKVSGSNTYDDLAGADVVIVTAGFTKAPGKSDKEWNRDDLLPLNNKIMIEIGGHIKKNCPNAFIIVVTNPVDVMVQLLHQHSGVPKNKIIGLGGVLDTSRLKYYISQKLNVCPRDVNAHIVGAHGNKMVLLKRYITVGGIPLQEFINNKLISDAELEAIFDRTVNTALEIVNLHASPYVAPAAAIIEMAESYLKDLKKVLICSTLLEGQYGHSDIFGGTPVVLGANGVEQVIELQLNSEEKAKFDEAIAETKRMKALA
# [4] = inhibition of 3D7 malaria parasite growth – strain 3D7 (AID 2306);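 note: 0% = DMSO wells and 100% = chloroquine plus artemisinin control wells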; details: P. falciparum 3D7 erythrocytic growth, LDH absorbance, 72 h; at 2 µM; stronger effect = higher value
# [5] = biological target: Calcium-dependent protein kinase 1 (Plasmodium falciparum (isolate 3D7)) (UniProt P62344); test: PfCDPK1 kinase inhibitors, biochemical, TCAMS library (AID 1159585; cut-off not given, nearly all actives have IC50 up to about 0.98 µM;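 note: inhibitors leave more ATP so luminescence rises with inhibition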); details: recombinant PfCDPK1, Kinase-Glo ATP depletion luminescence
# Sequence of Calcium-dependent protein kinase 1 (Plasmodium falciparum (isolate 3D7)) (P62344 whole entry, looked up): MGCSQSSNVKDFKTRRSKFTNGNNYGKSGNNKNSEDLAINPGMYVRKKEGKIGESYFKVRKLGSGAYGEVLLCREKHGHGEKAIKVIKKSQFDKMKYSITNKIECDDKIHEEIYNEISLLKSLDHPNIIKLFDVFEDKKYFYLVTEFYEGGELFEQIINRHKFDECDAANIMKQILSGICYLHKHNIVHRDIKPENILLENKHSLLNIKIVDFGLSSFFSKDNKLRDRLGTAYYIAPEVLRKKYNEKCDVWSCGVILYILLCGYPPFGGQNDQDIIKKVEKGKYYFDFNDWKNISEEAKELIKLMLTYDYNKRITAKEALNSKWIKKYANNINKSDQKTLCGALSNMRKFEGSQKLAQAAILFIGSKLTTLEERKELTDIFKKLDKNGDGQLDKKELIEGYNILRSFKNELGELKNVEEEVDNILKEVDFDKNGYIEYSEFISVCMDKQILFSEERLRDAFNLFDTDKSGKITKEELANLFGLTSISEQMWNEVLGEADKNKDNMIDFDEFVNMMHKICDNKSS
# [6] = biological target: Plasmodium falciparum protein kinase 6 (PK6, PF3D7_1337100) (UniProt Q8IDW1); test: PfPK6 kinase inhibitors, biochemical, TCAMS library (AID 1159586); details: recombinant PfPK6, Kinase-Glo ATP depletion luminescence
# Sequence of Plasmodium falciparum protein kinase 6 (PK6, PF3D7_1337100) (Q8IDW1 1-305): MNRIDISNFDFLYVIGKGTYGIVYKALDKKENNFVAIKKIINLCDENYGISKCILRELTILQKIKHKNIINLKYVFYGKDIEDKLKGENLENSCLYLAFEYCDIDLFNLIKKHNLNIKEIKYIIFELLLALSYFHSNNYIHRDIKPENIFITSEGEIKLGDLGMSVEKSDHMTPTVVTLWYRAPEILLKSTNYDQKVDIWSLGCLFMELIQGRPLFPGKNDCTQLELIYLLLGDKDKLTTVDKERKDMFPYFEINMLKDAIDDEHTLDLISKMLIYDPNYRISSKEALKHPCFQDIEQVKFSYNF
# [7] = biological target: Protein kinase 7 (PK7), Plasmodium falciparum 3D7 (PF3D7_0213400) (UniProt Q7YTF7); test: inhibition of Plasmodium PK7 catalytic activity – biochemical, TCAMS antimalarial set, Kinase-Glo luminescence (AID 1159587); details: recombinant PfPK7, Kinase-Glo ATP depletion luminescence
# Sequence of Protein kinase 7 (PK7), Plasmodium falciparum 3D7 (PF3D7_0213400) (Q7YTF7 1-343): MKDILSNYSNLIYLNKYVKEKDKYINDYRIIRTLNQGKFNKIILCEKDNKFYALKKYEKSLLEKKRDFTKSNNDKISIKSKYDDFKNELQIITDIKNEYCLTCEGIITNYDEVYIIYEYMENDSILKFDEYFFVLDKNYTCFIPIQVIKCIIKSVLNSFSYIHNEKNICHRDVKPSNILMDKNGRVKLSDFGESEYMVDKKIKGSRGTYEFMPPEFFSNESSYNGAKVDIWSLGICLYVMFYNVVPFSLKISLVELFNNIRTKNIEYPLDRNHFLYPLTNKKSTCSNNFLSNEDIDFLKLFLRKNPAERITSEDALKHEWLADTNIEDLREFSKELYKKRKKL
# [8] = biological target: Calcium-dependent protein kinase 4 (Plasmodium falciparum (isolate 3D7)) (UniProt Q8IBS5); test: PfCDPK4 kinase inhibitors, biochemical, TCAMS library (AID 1159588; cut-off not given, nearly all actives have IC50 up to about 0.91 µM); details: recombinant PfCDPK4, Kinase-Glo ATP depletion luminescence
# Sequence of Calcium-dependent protein kinase 4 (Plasmodium falciparum (isolate 3D7)) (Q8IBS5 whole entry, looked up): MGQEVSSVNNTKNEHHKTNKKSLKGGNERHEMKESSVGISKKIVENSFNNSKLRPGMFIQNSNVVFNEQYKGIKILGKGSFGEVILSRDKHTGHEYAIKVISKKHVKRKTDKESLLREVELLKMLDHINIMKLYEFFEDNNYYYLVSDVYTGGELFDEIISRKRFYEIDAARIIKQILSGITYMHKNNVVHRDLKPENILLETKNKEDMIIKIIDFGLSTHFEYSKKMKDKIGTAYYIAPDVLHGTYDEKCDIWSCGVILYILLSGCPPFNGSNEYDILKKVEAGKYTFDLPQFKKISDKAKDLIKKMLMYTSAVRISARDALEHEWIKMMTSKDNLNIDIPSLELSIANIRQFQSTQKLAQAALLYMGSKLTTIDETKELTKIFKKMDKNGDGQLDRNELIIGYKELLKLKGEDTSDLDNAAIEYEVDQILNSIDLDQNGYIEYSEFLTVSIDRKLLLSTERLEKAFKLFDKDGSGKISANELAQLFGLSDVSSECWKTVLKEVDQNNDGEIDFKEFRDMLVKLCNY
SMILES,growth inhibition [1],inhibition [2],inhibition [3] [%],growth inhibition [4],outcome [5],outcome [6],outcome [7],outcome [8]
Nc1nc(N)c2c(Cl)c(N3CCOCC3)ccc2n1,3%,65% (active),1,96% (active),inactive,inactive,inactive,inactive
CS(=O)(=O)NCCCNCc1cccc(-c2ccc(-c3nc4ccc(C(F)(F)F)cc4[nH]3)cc2)c1,85% (active),17%,-4,100% (active),inactive,inactive,inactive,inactive
CC(C)(C)OC(=O)NCc1ccc(Nc2nnc(-c3ccc(OCC(=O)NC[C@@H]4CC[C@H]5C[C@@H]4C5(C)C)c([N+](=O)[O-])c3)o2)cc1,52% (active),29%,-3,94% (active),inactive,inactive,inactive,inactive
CC(CON1C(N)=NC(N)=NC1(C)C)c1ccc(Cl)cc1Cl (configuration not stated),95% (active),64% (active),0,97% (active),inactive,inactive,inactive,inactive
C[C@H]1[C@H](c2cccc(Cl)c2)OCC(C)(C)N1C(=O)CCN1CCCCC1,5%,2%,-1,88% (active),inactive,inactive,inactive,inactive
COc1ccc2nccc([C@@H](O)CN3CCC(NCc4cc5cc(OC(F)(F)F)ccc5[nH]4)CC3)c2c1,82% (active),49%,2,100% (active),inactive,inactive,inactive,inactive
O=[N+]([O-])c1ccc(/C=N/Nc2cc(-c3ccccc3)nc3ccccc23)o1,49%,48%,-5,93% (active),inactive,inactive,inactive,inactive
Cc1ccc(Nc2ccnc(Nc3ccc(F)c(Cl)c3)n2)cc1O,52% (active),9%,-4,101% (active),inactive,inactive,inactive,inactive
O=[N+]([O-])c1ccc(NC(=NC2CCCc3ccccc32)Nc2ccccc2Br)c(O)c1 (configuration not stated),89% (active),-4%,-3,98% (active),inactive,inactive,inactive,inactive
Cc1[nH]c(C)c(-c2ccc(-c3ccccc3)nc2)c(=O)c1Br,95% (active),-3%,-1,96% (active),inactive,inactive,inactive,inactive
COCCN1CCN(Cc2cccc(-c3ccc(-c4nc5ccccc5[nH]4)cc3)c2)CC1,50% (active),9%,1,100% (active),inactive,inactive,inactive,inactive
Cc1cc(Oc2cc(NC(=O)c3sc4ncn(Cc5ccccc5F)c(=O)c4c3C)cc([N+](=O)[O-])c2)ccc1Cl,24%,2%,3,94% (active),inactive,inactive,inactive,inactive
COc1ccccc1CN1CCC(NC(=O)c2ccc(-c3ccc(N(C)C)cc3)s2)CC1,38%,29%,-2,90% (active),inactive,inactive,inactive,inactive
Cc1nc2nc(N)nc(N)c2c(C)c1Cc1ccccc1Cl,-2%,63% (active),-3,93% (active),inactive,inactive,inactive,inactive
Cc1cccc2[nH]c(-c3cccc(-c4ccc(C(=O)NCc5nccn5C)cc4)c3)nc12,9%,18%,1,100% (active),inactive,inactive,inactive,inactive
CC(=O)N/N=C/[C@H](CCc1ccccc1)NC(=O)[C@H](CC(C)C)NC(=O)c1cccc(OCCN2CCOCC2)c1,78% (active),13%,-6,94% (active),inactive,inactive,inactive,inactive
c1cncc(CN2CCCN(c3ccc4c(c3)CCN(Cc3ccc(-c5ncc[nH]5)cc3)CC4)CC2)c1,33%,7%,2,99% (active),inactive,inactive,inactive,inactive
COc1ccc(NC(=O)NC2CCN(c3ccnc4cc(Cl)ccc34)CC2)cc1,64% (active),5%,-10,83% (active),inactive,inactive,inactive,inactive
COc1ccc(-c2cccc(NC(=O)c3cccc(F)c3)c2)cc1CN1CCCN(C)CC1,78% (active),42%,0,101% (active),inactive,inactive,inactive,inactive
